Assay outcomes from PubChem.
TDP1 cell noCPT – qHTS for Inhibitors of human tyrosyl-DNA phosphodiesterase 1 (TDP1): qHTS in cells in absence of CPT; DT40 Tdp1-/- hTDP1 cells, no CPT, ATP luminescence, 48 h; Potency, µM (doses to about 46.2 µM), most hits filed as inhibitors; hit rate 15% among 420,000; also: nearly all actives have a fitted effect of over 55% in size
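Chicken DT40 Tdp1-/- cells stably complemented with human TDP1 were seeded at 400 cells/well with DMSO in place of 20 nM camptothecin. After compound pinning, cells grew at least 48 hr at 37 °C; viability read by CellTiter-Glo luminescence.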
TDP1 block – qHTS Assay for Inhibitors of Tyrosyl-DNA Phosphodiesterase (TDP1); Potency, µM (series often up to 130 µM), usual class: inhibitors; AID 485290, 2010; hit rate 0.28% among 350,000; recombinant TDP1, AlphaScreen DNA substrate cleavage; Tyrosyl-DNA phosphodiesterase 1 (Homo sapiens), Q9NUW8; also: nearly all actives have a fitted effect of over 40% in size
Target sequence (Q9NUW8 whole entry, looked up): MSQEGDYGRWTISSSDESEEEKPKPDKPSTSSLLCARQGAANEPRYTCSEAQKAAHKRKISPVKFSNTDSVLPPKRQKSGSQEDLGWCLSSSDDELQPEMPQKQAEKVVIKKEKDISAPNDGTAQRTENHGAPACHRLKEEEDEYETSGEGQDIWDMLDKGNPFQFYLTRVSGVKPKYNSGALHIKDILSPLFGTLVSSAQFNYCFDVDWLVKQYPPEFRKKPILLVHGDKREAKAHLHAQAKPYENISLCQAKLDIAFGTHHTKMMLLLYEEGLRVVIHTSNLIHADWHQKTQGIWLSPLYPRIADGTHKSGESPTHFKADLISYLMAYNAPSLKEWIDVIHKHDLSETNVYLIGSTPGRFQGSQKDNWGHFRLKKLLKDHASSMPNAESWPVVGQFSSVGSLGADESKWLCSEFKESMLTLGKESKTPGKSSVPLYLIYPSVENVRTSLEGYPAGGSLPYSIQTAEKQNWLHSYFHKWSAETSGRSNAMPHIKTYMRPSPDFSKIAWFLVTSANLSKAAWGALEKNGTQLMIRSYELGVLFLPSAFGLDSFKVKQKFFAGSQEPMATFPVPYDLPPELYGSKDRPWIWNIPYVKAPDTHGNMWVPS
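Steps: enzyme plus compound, 15 min RT; add biotin/phosphotyrosine-FITC oligonucleotide (15 nM final), react 5 min; add donor/acceptor beads (10 ug/ml final), 10 min; read AlphaScreen. Tdp1 at 1 nM final.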
ELG1 repair inh – qHTS screen for small molecules that inhibit ELG1-dependent DNA repair in human embryonic kidney (HEK293T) cells expressing luciferase-tagged ELG1; HEK293T ELG1-luciferase reporter, luminescence, 16 h; DNA damage induced by 5-fluorouridine; Potency, µM (top dose mostly 46.1 µM), most hits filed as inhibitors; hit rate 2.3% among 330,000; AID 504467, 2011; also: nearly all actives have a fitted effect of over 55% in size
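DMSO vehicle served as the neutral condition. Each well held 2,000 cells given 5-fluorouridine plus compound; after 16 hr at 37 °C/5% CO2, ONE-Glo was added and luciferase measured 30 min later.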
Giardia killer – Small Molecules that selectively kill Giardia lamblia: qHTS; hit rate 0.15% among 340,000; activity change, % at 7.66 µM, hits read low; Giardia lamblia trophozoite viability; in the data active = activity change below about -80%; inconclusive = between about -30% and that limit;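 also: parasites exposed to compound for two days anaerobically before the ATP read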
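Viability, read as ATP luminescence: trophozoites at 100 cells/well, compound added, 48 hrs anaerobic at 37 deg C, then 15-30 min room-temperature development before reading.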
DT40 TDP1 CPT – qHTS for Inhibitors of human tyrosyl-DNA phosphodiesterase 1 (TDP1): qHTS in cells in presence of CPT; chicken DT40 Tdp1-/-;hTDP1 cells + 20 nM CPT, ATP luminescence, 48 h; Potency, µM (highest dose often 46.2 µM), usual class: inhibitors; hit rate 12% among 420,000; also: nearly all actives have a fitted effect of over 55% in size
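Chicken DT40 Tdp1-/- cells stably complemented with human TDP1 were seeded at 400 cells/well in medium containing 20 nM camptothecin, exposed to pin-transferred compounds, and grown at 37 °C for at least 48 hr. Viability was read as ATP luminescence.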
IL1B secr inh – qHTS for Inhibitors of Inflammasome Signaling: IL-1-beta AlphaLISA Primary Screen; THP-1 LPS/ATP IL-1B secretion, AlphaLISA, 16 h; stronger effect = lower value; activity change, % at 57.5 µM; hit rate 4.7% among 360,000; AID 743279, 2014; in the data active = activity change below about -50%; inconclusive = mostly about -30% to -49%
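Secreted IL-1B measured by AlphaLISA bead assay after 16 h compound exposure of THP-1 cells; compounds (final up to 57.5 uM) added 1 h before LPS (250 ng/mL) and ATP (1.25 mM) stimulation; lower signal means less secretion.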
A number is an active result; - = inactive; ? = inconclusive; . = no result given; [ ] = another dose, or the depositor's remark. A selection: hits, their analogues and other compounds. The true share with any hit is near 19%. Unless noted, calls follow the shape of the dose curve; as a rule, active = well fitted curve in the direction sought with a large enough effect; inconclusive = small, poorly fitted or top-dose-only effect, or another doubt; inactive = no such curve, though single readings can be large; an effect the other way counts as inactive or inconclusive.

SMILES	TDP1 cell noCPT	TDP1 block	ELG1 repair inh	Giardia killer	DT40 TDP1 CPT	IL1B secr inh
COc1ccccc1NS(=O)(=O)c1cc(NC(=O)c2ccc(NC(C)=O)cc2)ccc1N1CCOCC1	5.8µM	.	.	-	2.31µM	-
CCC1NC(=O)c2ccccc2N1c1cccc(Cl)c1 (centres undefined)	16.4µM	.	.	-	?	-
O=C(NCC1CC1)c1ccc(Nc2nc3ccc(Br)cc3[nH]2)cc1	?	-	-	-	?	-
COCCN1CCN(C(=O)c2cnn(-c3nccc(-c4ccco4)n3)c2C2CC2)CC1	-	.	.	.	-	.
COc1cccc(C2CC(=O)N3CN(C4CCCCC4)CSC3=C2C#N)c1 (centres undefined)	?	-	.	.	?	.
CCOC(=O)/C(=N/Nc1ccc(Cl)cc1)S(=O)(=O)c1ccccc1	?	-	-	-	-	-69
Cc1cc(NC(=O)c2ccc(S(=O)(=O)N3CCCC3)cc2)nc2c1c(=O)oc1ccccc12	10.3µM	-	?	-	7.31µM	-
COc1ccc(C(=O)COC(=O)CN2C(=O)C3C4CCC(C4)C3C2=O)cc1 (centres undefined)	-	-[0.0935 µM]	-	-	-	-
COC(=NC(C)C)NC(C)C	-	-	-	-	-	-
CCOC(=O)c1cccc(NC(=O)CC2C(=O)N(c3ccc(OC)cc3)C(=O)N2C2CCCC2)c1 (centres undefined)	23µM	-	.	.	23µM	.
Clc1ccc(NCn2cncn2)nc1	-	-	-	-	23µM	-
Cc1ccc(/C=C2/CNC/C(=C/c3ccc(C)cc3)C2=O)cc1	13µM	.	.	-	7.31µM	-106.3
COc1ccc(C2(c3ccc(OC)cc3)NC(=O)N(CC(=O)Nc3cc(C)ccc3OC)C2=O)cc1	?	-	-	-	18µM	-
CCOc1ccc(-c2cn(-c3ccc(C)cc3)c(SCC(=O)Nc3ccc(C)cc3)n2)cc1	?	-	.	.	?	.
O=C(CCC1CCCC1)Nc1ccc(C(=O)NCc2cccnc2)cc1	?	-	16.4µM	-	14.6µM	-
COC[C@@H]1CCCN1c1ccc2c(c1)O[C@@H](COCc1ccccc1)CN([C@@H](C)c1ccccc1)S2(=O)=O	11.6µM	.	.	.	9.2µM	-
c1ccc([C@H]2NCCc3c2[nH]c2ccccc32)cc1	.	-[21 µM]	.	.	.	.
COc1ccc(-c2csc(N(Cc3ccccc3)C(=O)COc3ccc(Cl)cc3)n2)cc1	18µM	-	?	-	21µM	-
CC1c2cccn2CCN1S(=O)(=O)c1ccccc1 (centres undefined)	-	-	-	-	-	-
Cc1cccc(NC(=O)c2ccc3nccnc3c2)c1C	?	-	?	-	?	-
Cc1cc(C)c(S(=O)(=O)NCc2ccc3c(c2)CCN3C(=O)c2ccccc2)c(C)c1	10µM	-	.	.	15µM	.
CCN(C(=O)c1cnc2ccc(C)cn2c1=O)c1ccccc1	-	-	.	.	-	.
Cc1ccc(C(=O)N2CCN(c3cccc(Cl)c3)CC2)cc1-n1c(C)nc2cccnc21	9.2µM	-	.	.	10µM	.
CCn1nnc2cc(C(=O)Nc3cccc(C(F)(F)F)c3)ccc21	-	-	.	.	-	.
CCc1nc(SCC(=O)Nc2nnc(CC)s2)c2c(=O)n(C)c(=O)n(C)c2n1	8.2µM	-	16.4µM	-	6.51µM	-
SMILES	TDP1 cell noCPT	TDP1 block	ELG1 repair inh	Giardia killer	DT40 TDP1 CPT	IL1B secr inh
O=C(NNC(=O)c1ccc(Br)s1)c1ccc(F)c(S(=O)(=O)N2CCOCC2)c1	-	-	?	-	?	-
CC(C)Cc1nn2c(=O)cc(COC(=O)c3ccccc3NC(=O)c3cccs3)nc2s1	?	-	.	.	-	.
O=C(Oc1ccc(-c2ccccc2)cc1)c1ccco1	-	.	.	-	-	-
CN1CCN(c2ncnc3c2ncn3[C@H]2CN(Cc3ccccc3)C[C@@H](CO)O2)CC1	-	.	.	.	?	-
Cc1cc(NCCCn2ccnc2)n2nc(C)c(-c3ccc(Cl)cc3)c2n1	15µM	-	?	-	16µM	-60
O=C(NCC(c1cccnc1)N1CCc2ccccc21)c1cccc(Br)c1 (centres undefined)	13µM	-	.	.	?	.
O=C(COC(=O)C12CC3CC(CC(Br)(C3)C1)C2)Nc1cccnc1Cl	-	-	-	-	?	-
COC(=O)c1sc(C(=O)OC)c(C(=O)OC)c1C(=O)OC	-	-	-	-	-	-
Brc1cccc(OCCCNC2CCCC2)c1	21µM	.	-	-	?	?
N#Cc1c(N2CCCC(O)C2)nc(N)c2c(N)nc3c(c12)CC(=O)N3C12CC3CC(CC(C3)C1)C2 (centres undefined)	18µM	-	?	-	16µM	-
Cc1ccc(C)c(NC(=O)C(=O)NCC(c2cccnc2)N2CCN(c3ccc(F)cc3)CC2)c1 (centres undefined)	4.61µM	-	.	.	4.61µM	.
CCCCCCCCN1C(=O)[C@H](CC(=O)NCCC(C)C)C[C@@]2(C(=O)OCC)CCCC=C12	12µM	.	.	.	13µM	?
COc1ccc(CCN2CC(C#N)=C3c4cc(OC)c(OC)cc4CCN3C2)cc1OC	?	-	21µM	-	?	-
Cc1ccccc1-n1c(C)nnc1SCC(=O)NC1CCCc2ccccc21 (centres undefined)	-	-	-	-	-	-
O=C(c1ccco1)N1CCN(c2ncnc3scc(-c4ccc(F)cc4)c23)CC1	?	-	-	-	?	-
Cc1cccc(CN2C(=O)N/C(=C/c3ccc(C)s3)C2=O)c1	16µM	-	-	-	21µM	-
COC(=O)C1=C(C)N(Cc2ccccc2)C2=C(C(C)=O)C(c3ccccc3)[C@@](O)(C(=O)OC)C(=O)N2C1c1ccccc1 (some centres undefined)	.	-[21 µM]	.	.	.	.
c1ccc(Nc2nc(-c3ccccn3)cs2)cc1	7.31µM	-	.	-	13µM	?
CC(C(=O)Nc1ccc2c(c1)OCCO2)N(C)Cc1c(F)cccc1Cl (centres undefined)	?	-	?	-	?	?
CCOC(=O)N1CCc2c(sc3c2c(=O)n(-c2ccc(Cl)cc2)c(=O)n3Cc2cccc(OC)c2)C1	-	-	.	.	?	.
COCCNCCOCCOc1ccc(Cl)c(C)c1	?	.	-	-	?	-
CCc1nnc(NC(=O)CSc2nncc(=O)n2N)s1	-	-	-	-	-	-
C#CCOCCOCCOCCNc1nc(N2CCN(C(=O)[C@H](C)n3cc(CCC(=O)O)nn3)CC2)nc(N2CCN(C(=O)[C@H](Cc3ccc(O)cc3)n3cc(CCO)nn3)CC2)n1	-	.	.	-	-	-
CCOc1ccc2nc(N3CCCC(C(=O)N4CCN(CC)CC4)C3)sc2c1 (centres undefined)	-	-	?	-	-	-
CCN(CCCNC(=O)c1nn(-c2ccc(OC)cc2)c(=O)c2c1c1ccccc1n2C)c1cccc(C)c1	?	-	.	.	-	.
